Only some compounds are listed: those with a hit (about 5.4% of all), similar ones and a draw of the others.
Calb FLC = C. albicans growth modulation with fluconazole; C. albicans CaCi-2 (fluconazole-resistant clinical isolate) + fluconazole, Alamar Blue growth, 48 h; growth inhibition, % (no concentration beside the values); 300,000 tested, 0.57% active; AID 1979;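 active means growth inhibition above about 58% in most replicates, limit read from the data, passing the limit was not always enough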;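 further: all wells also contain fluconazole at 8 µg/ml as a sub-toxic cotreatment; 0% = median of DMSO wells and 100% = median of geldanamycin control wells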
SKKanGAS inh = SKKanGAS growth inhibition. S. pyogenes SKKanGAS, kanamycin growth, BacTiter-Glo, 6 h. inhibition, % at 7.5 µM. 300,000 tested, 1.3% active. AID 1662;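 active means mean replicate score, as percent of positive control median, at least 50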;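 further: strain carries kanamycin resistance gene driven by streptokinase promoter and grows in 40 µg/ml kanamycin; loss of luminescence reflects streptokinase promoter inhibition or plain growth inhibition; 0% = median of DMSO wells and 100% = positive control at its reference dose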
MPTP block = blocks calcium-induced mitochondrial swelling; isolated mouse mitochondria, Ca2+ swelling absorbance, 30 min; inhibition, % at 10 µM; 360,000 tested, 1.4% active;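 active means inhibition of 50% or more, scaled per plate between neutral and stimulator controls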;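 further: 0% = DMSO wells given calcium and 100% = 1 mM EGTA wells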
Beta apoptosis = blocks beta cell apoptosis; INS-1E cytokine-induced death, ATP luminescence, 48 h; percent of positive-control rescue, neutral wells zero; protection from apoptosis, % (no concentration beside the values); 300,000 tested, 0.8% active; AID 435005;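 active means Every replicate reaches about 75%, or at least half do and their mean reaches it too, limit read from the data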;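 further: 0% = cytokine-treated negative control wells and 100% = positive control rescue; higher means more ATP so stronger rescue from cytokine killing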
Mdm2-MdmX inh = inhibitors of human Mdm2/MdmX interaction | SaOS-2 split-luciferase Mdm2/MdmX complementation, luminescence | inhibition, % at 8 µM | 330,000 tested, 3% active | AID 485346;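 active means inhibition of at least 50% at 8 µM in the primary screen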
Target sequence (O15151 whole entry, looked up): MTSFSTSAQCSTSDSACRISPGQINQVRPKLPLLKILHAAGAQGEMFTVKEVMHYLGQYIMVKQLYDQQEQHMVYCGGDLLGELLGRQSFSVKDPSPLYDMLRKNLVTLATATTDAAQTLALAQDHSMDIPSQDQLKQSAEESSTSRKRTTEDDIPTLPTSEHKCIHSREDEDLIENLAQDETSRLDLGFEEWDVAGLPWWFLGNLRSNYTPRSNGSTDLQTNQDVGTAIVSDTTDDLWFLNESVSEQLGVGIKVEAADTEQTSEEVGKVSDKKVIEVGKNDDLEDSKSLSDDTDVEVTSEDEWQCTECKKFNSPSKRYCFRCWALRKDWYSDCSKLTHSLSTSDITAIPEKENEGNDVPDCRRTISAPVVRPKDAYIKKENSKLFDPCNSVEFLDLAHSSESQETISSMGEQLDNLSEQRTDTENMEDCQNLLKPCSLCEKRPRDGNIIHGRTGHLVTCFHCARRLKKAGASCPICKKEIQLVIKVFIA
Target sequence (Q00987 whole entry, looked up): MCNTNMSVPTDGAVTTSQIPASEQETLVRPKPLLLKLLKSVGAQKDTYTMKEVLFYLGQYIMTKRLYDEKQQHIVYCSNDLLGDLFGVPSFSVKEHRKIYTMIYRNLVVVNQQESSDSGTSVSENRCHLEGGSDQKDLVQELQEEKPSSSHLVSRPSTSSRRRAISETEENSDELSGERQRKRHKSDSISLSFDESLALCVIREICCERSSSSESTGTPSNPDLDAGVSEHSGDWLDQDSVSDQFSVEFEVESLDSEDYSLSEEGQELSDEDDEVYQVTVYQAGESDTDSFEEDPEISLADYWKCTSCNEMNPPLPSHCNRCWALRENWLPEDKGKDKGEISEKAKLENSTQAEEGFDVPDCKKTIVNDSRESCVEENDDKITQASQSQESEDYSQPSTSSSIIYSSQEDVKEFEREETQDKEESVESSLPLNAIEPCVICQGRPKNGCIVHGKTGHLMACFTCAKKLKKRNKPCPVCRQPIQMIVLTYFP
CSC inhib = blocks cancer stem cells. cancer stem cell-like cells viability, luminescence. inhibition, % at 7.5 µM. 300,000 tested, 1.1% active; in the data active means inhibition above about 75%; tested in HMLE shEcad cells
Starred values were filed as active, the others as inactive; ? = inconclusive; nt = not tested or not shown.

SMILES	Calb FLC	SKKanGAS inh	MPTP block	Beta apoptosis	Mdm2-MdmX inh	CSC inhib
O=[N+]([O-])c1cc(Cl)c(O)c(-[n+]2c(-c3ccccc3)cc(-c3ccccc3)cc2-c2ccccc2)c1	-2	4	2	14	14	-3
Cc1ccc(N2C(=O)NC(=O)/C(=C/c3cnn(-c4ccc(C)cc4)c3)C2=O)cc1	-6	-2	39	85*	-1	10
O=c1[nH]c(=O)n(CCC2=CCCCC2)c(O)c1/C=N/Nc1cccc2ccccc12	17	13	5	8	0	9
COc1ccccc1C(=O)Nc1ccc2c(c1)CC1(C(=O)N(C)C(=O)N(C)C1=O)C1CCCN21 (centres undefined)	15	11	0	0	13	-10
COC(=O)C1=C(c2ccc(OCc3ccccc3)cc2)C[C@@H]2CC[C@H]1N2C(=O)NCCCc1ccccc1	nt	nt	0	12	28	15
COC(=O)C1=C(c2ccc(S(C)(=O)=O)cc2)C[C@@H]2CC[C@H]1N2C(=O)NCc1cccc2ccccc12	27	-1	-1	-7	-1	-9
COc1ccc(C(c2ccc(OC)cc2)C(Cl)(Cl)Cl)cc1	nt	nt	1	-1	28	33
O=c1[nH]c(=O)n(Cc2ccc(F)cc2)c(O)c1/C=N/Nc1ccccc1	-27	11	0	3	22	79*
Nc1ccc(CCN2CCN(c3cccc(C(F)(F)F)c3)CC2)cc1	nt	0	-3	-2	13	95*
CC(NCc1ccc(Cl)cc1Cl)C(O)c1ccccc1 (centres undefined)	2	-11	1	-1	-23	0
CCN(CC)C(=O)c1ccc(NC(=O)CCCSc2ccccc2)cc1	-2	1	0	-6	-5	-12
COC(=O)C1=C(c2ccc(Cl)c(C(F)(F)F)c2)C[C@@H]2CC[C@H]1N2C(=O)N1CCCC1	nt	nt	-1	3	-5	6
CC(=O)NN1C(=O)c2ccccc2NC1c1cccnc1 (centres undefined)	2	1	-2	nt	26	-1
O=C(N/N=C/c1c(O)n(Cc2ccco2)c(=O)[nH]c1=O)c1ccccc1O	17	68*	-2	-3	-36	7
CC(=O)c1ccc(-c2ccccc2)cc1	-30	0	1	2	-51	-25
O=C(N/N=C/c1c(O)n(C2CCCCC2)c(=S)[nH]c1=O)c1ccccc1O	nt	55*	18	2	18	24
CCc1ccc(N2C(=O)NC(=O)/C(=C\C=C\c3ccco3)C2=O)cc1	13	19	2	9	50	116*
O=c1[nH]c(=S)n(C2CC2)c(O)c1/C=N/Nc1ccccc1	-21	6	-1	-5	16	-2
Cc1c(C(=O)C(=O)N2CCC3(CC2)OCCO3)c2ccccc2n1C	-7	6	-2	-2	10	7
CCOc1cccc(C2NCc3ccccc3-n3cccc32)c1O (centres undefined)	-2	9	1	-3	18	-4
CN(C)[C@@H]1C(=O)C(C(N)=O)=C(O)[C@@]2(O)C(=O)C3=C(O)c4c(O)cccc4[C@@](C)(O)C3[C@H](O)C12 (some centres undefined)	-16	106*	3	-1	16	-11
Clc1ccc(C(Cn2ccnc2)OCc2csc3c(Cl)cccc23)c(Cl)c1 (centres undefined)	nt	nt	6	86*	32	107*
O=c1[nH]c(CN2CC=C(c3ccccc3)CC2)nc2scc(-c3ccccc3)c12	-11	64*	1	-7	8	81*
c1ccc(Nc2ccc3ccccc3c2)cc1	nt	nt	3	nt	nt	nt
CC(=O)O[C@@H]1/C=C/[C@](C)(O)C[C@@H](C)C/C=C/[C@H]2[C@H](O)[C@@](C)(O)[C@@H](C)[C@H]3[C@H](Cc4ccccc4)NC(=O)[C@@]312	-2	0	1	-3	-24	-10
SMILES	Calb FLC	SKKanGAS inh	MPTP block	Beta apoptosis	Mdm2-MdmX inh	CSC inhib
O=[N+]([O-])c1ccc(C[n+]2c(-c3ccccc3)cc(-c3ccccc3)cc2-c2ccccc2)cc1	107*	-1	0	14	-8	18
CC(=O)OC1CC(OC2C(O)CC(OC3C(O)CC(OC4CCC5(C)C(CCC6C5CCC5(C)C(C7=CC(=O)OC7)C(O)CC65O)C4)OC3C)OC2C)OC(C)C1OC1OC(CO)C(O)C(O)C1O (centres undefined)	nt	nt	-2	nt	nt	nt
C[n+]1c(-c2ccccc2)cc(-c2ccc(Cl)cc2)cc1-c1ccccc1	97*	-2	0	39	23	4
CC(=O)N1N=C(c2c(O)n(C)c(=O)n(C)c2=O)CC1c1ccccc1 (centres undefined)	-8	51*	1	10	23	34
CCOC(=O)Cc1csc(NC(=O)c2c(O)c3ccccc3n(CCC(C)C)c2=O)n1	10	68*	19	-5	10	17
CN(C)C1C(=O)C(C(N)=O)=C(O)C2(O)C(=O)C3=C(O)c4c(O)cccc4C(C)(O)C3CC12 (centres undefined)	nt	102*	3	4	nt	-9
O=C(N/N=C/c1c(O)n(Cc2ccc(F)cc2)c(=S)[nH]c1=O)c1ccncc1	-1	101*	-16	-10	17	5
N=C(N)c1c(O)n(C2CCCCC2)c(=O)n(C2CCCCC2)c1=O	-5	13	17	57	39	102*
C[C@@H]1COc2cc(N3CCN(C)CC3)ccc2S(=O)(=O)N1	nt	nt	-1	nt	nt	nt
COc1ccc(C2C3C=CC(C3)C2C(=O)O)cc1 (centres undefined)	nt	nt	0	nt	nt	nt
O=c1[nH]c2ccccc2n1C1CCN(C(CCc2ccccc2)c2nnnn2C2CCCC2)CC1 (centres undefined)	nt	nt	0	nt	nt	nt
Cc1nc2ccccc2c(=O)n1/N=C/c1cc(Br)cc(Br)c1O	7	99*	36	nt	17	10
CCCCn1c(=O)c(C(=O)Nc2ccccn2)c(O)c2ccccc21	28	53*	4	29	30	23
Cc1ccc(-n2c(-c3cccs3)nc3ccccc3c2=O)cc1	4	6	1	-9	-17	78*
O=C1NC(=O)C(=CN2CCc3ccccc32)C(=O)N1	28	-2	-1	-8	8	-20
CCCCn1c(=O)c(C(=O)NCCc2ccccc2)c(O)c2ccccc21	?	54*	4	-3	6	45
CCCCSP1(=S)NCCCO1 (centres undefined)	-8	-2	-1	-9	-7	1
COc1ccccc1-n1c(CNCC2CCCO2)nc2ccccc2c1=O (centres undefined)	0	-13	1	5	-4	-9
CN1CCc2cc(O)cc3c2[C@H]1Cc1ccc(O)c(O)c1-3	nt	-2	0	-3	6	0
COc1ccc(CCN)cc1OC	-15	0	0	-1	16	-8
Cc1cc(-c2ccccc2)cc(C)[n+]1Cc1ccccc1	-25	-1	-1	109*	-19	-15
Clc1ccc(CCC(Cn2ccnc2)Sc2c(Cl)cccc2Cl)cc1 (centres undefined)	nt	nt	2	16	42	86*

From PubChem BioAssay
